# “And” between values parts separate entries of the source, which are not always exact repeats. Identical values can stand only once. In all, about 310,000 compounds went through this assay and about 1,900 (0.61%) were called active. Roughly 8% stayed inconclusive and do not appear here. Calls follow the shape of the full dose curve; tested in A549 cells. Shown is part of a subset that was picked to be rich in actives. Entries that show only a call come without a potency. Some compounds were tested as several samples or in several runs, with calls that do not always agree.
# Assay: qHTS for Stage-Specific Inhibitors of Vaccinia Orthopoxvirus: mCherry Reporter Primary qHTS; also: nearly all actives have a fitted effect of over 35% in size
# Conditions: Vaccinia virus mCherry reporter infection, fluorescence; series mostly up to 36.5 µM
# Potency is read from the fitted curve at half-maximal effect.
row,SMILES,Potency
1,O=C(COc1cc(Cl)c(Cl)cc1Cl)NCCc1ccccn1,inactive
2,COc1ccc(Cn2c(=O)[nH]c3cc(C(=O)N4CCN(C(=O)c5ccco5)CC4)ccc3c2=O)cc1,inactive
3,N#CCc1ccc(OC(=O)c2cccnc2)cc1,inactive
4,CC1(C(=O)Nc2ccc3c(c2)OCCO3)CCN1C(=O)Cc1cc(F)ccc1F (stereo not drawn),inactive
5,CCCC[C@@H]1CN=C(N)N1CCc1cccc(F)c1,inactive
6,CN(C)S(=O)(=O)c1cccc(NC(=O)COC(=O)c2cc(=O)[nH]c(=O)[nH]2)c1,inactive
7,COc1ccc(CS(=O)/C(Cl)=C(/Cl)C(=O)Nc2ccc(OC)nc2)cc1 (stereo not drawn),3.98 µM (active)
8,C(=Nc1ccc(/C=C/c2ccnc3ccccc23)cc1)c1cc2c3c(c1)CCCN3CCC2,inactive
9,CCc1nc2c(OCc3ccccc3)cccn2c1N(C)C(=O)c1ccco1,inactive
10,CC(C)c1cccc(-c2csc(C(O)c3ccccc3)n2)c1 (stereo not drawn),inactive
11,O=C(Nc1ccc2c(c1)OCCO2)C(C1CC1)N1CCC(Cc2ccccc2)CC1 (stereo not drawn),inactive
12,O=C(Nc1ccccn1)C1CCN(S(=O)(=O)c2ccccc2)CC1,inactive
13,CC(C)=CCc1ccc(O)c(=O)cc1C(C)C,3.16 µM (active)
14,O=[N+]([O-])c1ccc(/C=C/c2ccc3cccnc3c2)cc1,inactive
15,CCCc1ccc(C(O)c2ncc(-c3cccc(OC)c3)[nH]2)cc1 (stereo not drawn),inactive
16,COc1cc(C(=O)N[C@@H](C)C(=O)NCc2ccco2)cc(OC)c1OC,inactive
17,Cc1nccc(-c2ccc(-n3c(C)ccc3C)cc2)n1,inactive
18,c1ccc2c(c1)[I+]c1ccccc1-2,inactive and 12.6 µM (active)
19,CC1(C(=O)Nc2cccc(Oc3ccccc3)c2)CCN1Cc1ccccc1Cl (stereo not drawn),inactive
20,CC(=O)N1CCc2c(sc(NC(=O)CCS(=O)(=O)c3ccccc3)c2C#N)C1,12.6 µM (active)
21,NC(=S)NN=Cc1ccc(OC(=O)COc2cc(Cl)c(Cl)cc2Cl)cn1,11.2 µM (active)
22,Cc1cc(-c2ccc(C)c(S(=O)(=O)N3c4ccccc4CC3C)c2)on1 (stereo not drawn),inactive
23,Nc1ccc(/C=C/c2ccnc3ccccc23)c([N+](=O)[O-])c1,inactive

row,SMILES,Potency
1,COc1cccc(/C=N/Nc2ncc(C(F)(F)F)cc2Cl)c1O,11.2 µM (active)
2,Cc1ccc(C)c(S(=O)(=O)N2CCN(c3ncnc4sccc34)CC2)c1,7.08 µM (active)
3,COc1ccc(NC(=O)CN2C(=O)NC(C)(c3ccccc3)C2=O)cn1 (stereo not drawn),inactive
4,CC(C)(C)Nc1nc(-c2ccccn2)nc2ccccc12,inactive
5,C=C1C=C(C(F)F)n2ncc(C(=O)NCCc3ccccc3OC)c2N1,inactive
6,Cc1cccc(C(=O)C(O)(c2ccccc2)C2CCCCC2=O)c1 (stereo not drawn),inactive
7,COc1ccc(OCC(O)CNCCNc2nccc(C(F)(F)F)n2)cc1 (stereo not drawn),inactive
8,CCOC(=O)[C@]12CCCC=C1N(CCC1=CCCCC1)C(=O)[C@H](CC(=O)NCCCOC)C2,inactive
9,Cc1cc(N/N=C\c2ccc(Br)cc2)nc(-n2nc(C)cc2C)n1,2.24 µM (active)
10,COc1ccccc1Oc1nc(-c2cccnc2)nc2ccccc12,inactive
11,COC(=O)[C@]12CCCCC=C1N(Cc1ccco1)C(=O)[C@H](CC(=O)NCCCCc1ccccc1)C2,inactive
12,O=C(COC(=O)COc1cc(Cl)c(Cl)cc1Cl)NC1CC1,inactive
13,COc1cc(OC)c(OC)cc1/C=C1\C=Cc2ccccc21,inactive
14,COc1ccccc1/C=N\Nc1cc(C)nc(-n2nc(C)cc2C)n1,5.62 µM (active)
15,CC1(C)OC(=O)C2=C(C[C@@H](C3CCCCC3)O[C@@H]2c2ccc(Cl)cc2)O1,inactive
16,CN(C)CCNC(=O)Nc1cccc(Cl)c1Cl,inactive
17,O=C(c1ccccc1)N1CCN(c2cc(-c3ccccc3)nc3cc(-c4cccc(Cl)c4)nn23)CC1,inactive
18,Cc1cc(NC(=O)CSc2nc3c(cc2C#N)CCCCC3)no1,inactive
19,COCC1CCCCN1C(=O)c1cc(COc2ccc(C)c(C)c2)on1 (stereo not drawn),inactive
20,CCOC(=O)N/N=C/c1cccnc1,inactive
21,COc1ccc2c(Cl)c(-c3nnco3)sc2c1,inactive
22,Cc1ccc(S(=O)(=O)N2CCC(C(=O)Nc3cc(C)ccc3C)CC2)cc1,inactive
23,CSc1nc(Nc2ccc(F)cc2)cc(-c2ccccc2)n1,inactive

row,SMILES,Potency
1,Cc1nn(-c2ccccc2)c(C)c1NC(=O)COc1ccc(Cl)cc1Cl,inactive
2,CCc1ccc(C(=O)NNC(=O)C2CCN(c3ncnc4sc(C)c(C)c34)CC2)cc1,inactive
3,CC1(C(=O)O)CCN1C(=O)/C=C/c1ccccc1 (stereo not drawn),inactive
4,Cc1cc2nc(-c3ccc(Cl)cc3)c(Cc3cccc(F)c3)n2c(C)c1Br,inactive
5,COc1c(O)ccc2c1CN1CCc3cc4c(cc3C1C2)OCO4 (stereo not drawn),11.2 µM (active)
6,O=C(N/N=C/c1ccc2c(c1)OCO2)c1ccc(Cn2cc([N+](=O)[O-])cn2)o1,inactive
7,CC(C)Oc1c(Br)cc(Br)cc1/C=N/NC(N)=S,3.98 µM (active)
8,CC(=O)NCCNC(=O)c1cc(-c2cccc3ccccc23)nc2ccccc12,inactive
9,CC(=O)Nc1ccc(C=Cc2ccc([N+](=O)[O-])cc2)cc1,inactive
10,CC(C)OC(=O)c1ccc(NCc2cc(O)ccc2O)cc1Cl,4.47 µM (active)
11,CN(C)C(=O)c1cccc(-c2cnc3c(NC=O)cc(-c4ccc(C(=O)N5CCOCC5)cc4)cn23)c1,inactive
12,N=C1c2ccccc2-c2ccccc21,inactive
13,OCCN1CCN(c2ncnc3c2ncn3[C@H]2CN(Cc3ccco3)C[C@@H](CO)O2)CC1,inactive
14,Cc1cc(Br)cn2c(Cc3ccsc3)c(-c3ccc(C#N)cc3)nc12,inactive
15,CC1=C(C(=O)Nc2ccccc2)SCCO1,inactive
16,O=C(Cc1c(F)cccc1Cl)Nc1ncc([N+](=O)[O-])s1,inactive
17,COc1ccc(C2OC(CCc3ccccc3)Cc3[nH]c(=S)[nH]c(=O)c32)cc1 (stereo not drawn),inactive
18,CCN1CCN(c2ncnc3c2cnn3-c2ccc(C)c(C)c2)CC1,inactive
19,CC(=O)C1=CCC(c2ccccc2)N(S(=O)(=O)c2ccc(C)cc2)C1 (stereo not drawn),inactive
20,CN(C)c1ccc(/C=C/C(=O)c2ccc(O)cc2)cc1[N+](=O)[O-],15.8 µM (active)
21,CN(C)S(=O)(=O)c1cccc(NC(=O)Cc2ccsc2)c1,12.6 µM (active)
22,COCc1cccc(-c2csc(C(O)c3ccc(F)cc3)n2)c1 (stereo not drawn),inactive
